# Data as given in PubChem BioAssay.
# Activity calls are given as the source filed them.
# Tests used:
# [1] = tested on: Plasmodium falciparum Sir2 (PF13_0152, Sir2A); assay: pfSir2 binders on small-molecule microarrays, primary screen, biochemical, small-molecule microarray, 635 nm fluorescence (AID 1098); settings: small-molecule microarray binding, fluorescence 635 nm; higher = more signal;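 also: score merges spot fluorescence intensity with its signal-to-noise ratio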
# [2] = small-molecule microarray binders of probe aDKK1, primary screen, biochemical, biotinylated probe, 635/667 nm fluorescence (AID 1099); settings: higher = more signal;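 also: score merges 667nm spot fluorescence with signal to noise across triplicate slides; reference of the scale not given here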
# [3] = small-molecule microarray binders of probe aCHRDL2, primary screen, biochemical, biotinylated probe, 635/667 nm fluorescence (AID 1100); settings: higher = more signal
# [4] = splicing luciferase reporter signal modulators, primary screen, spliceosome inhibition project, cell-based, HEK293, splice +/- reporter (AID 1101); settings: luminescence, 24 h, higher = more signal, called active from +8 up or from −8 down;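 also: HEK293 cells carrying a splicing-competent luciferase reporter gene; test concentration not given here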
# [5] = target: Fibroblast growth factor 10 (Homo sapiens) (UniProt O15520); assay: FGF10 binders on small-molecule microarrays, primary screen, biochemical, small-molecule microarray, 635 nm fluorescence (AID 1102); settings: FGF10 binding, fluorescence 635 nm, higher = more signal
# Fibroblast growth factor 10 (Homo sapiens), sequence (O15520 whole entry, looked up): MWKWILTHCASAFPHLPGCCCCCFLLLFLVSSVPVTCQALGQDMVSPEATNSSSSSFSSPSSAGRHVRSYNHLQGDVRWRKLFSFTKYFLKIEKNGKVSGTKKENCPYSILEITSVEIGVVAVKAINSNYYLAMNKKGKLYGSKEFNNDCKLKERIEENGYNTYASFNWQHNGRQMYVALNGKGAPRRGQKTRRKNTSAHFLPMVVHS
# [6] = tested on: glycogen synthase kinase-3 (GSK3A per assay name; protocol says GSK3B); assay: GSK3 binders on small-molecule microarrays, primary screen, biochemical, small-molecule microarray, 635 nm fluorescence, GSK3A (AID 1103); settings: small-molecule microarray binding, fluorescence 635 nm; higher = more signal; also: the record names both GSK3A and GSK3B
# [7] = target: Epidermal growth factor receptor (Homo sapiens) (UniProt P00533); assay: EGFR binders on small-molecule microarrays, primary screen, biochemical, small-molecule microarray, 635 nm fluorescence (AID 1104); settings: EGFR binding, higher = more signal;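 also: score merges 667 nm emission intensity with spot signal to noise over triplicate slides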
# Epidermal growth factor receptor (Homo sapiens), sequence (P00533 whole entry, looked up): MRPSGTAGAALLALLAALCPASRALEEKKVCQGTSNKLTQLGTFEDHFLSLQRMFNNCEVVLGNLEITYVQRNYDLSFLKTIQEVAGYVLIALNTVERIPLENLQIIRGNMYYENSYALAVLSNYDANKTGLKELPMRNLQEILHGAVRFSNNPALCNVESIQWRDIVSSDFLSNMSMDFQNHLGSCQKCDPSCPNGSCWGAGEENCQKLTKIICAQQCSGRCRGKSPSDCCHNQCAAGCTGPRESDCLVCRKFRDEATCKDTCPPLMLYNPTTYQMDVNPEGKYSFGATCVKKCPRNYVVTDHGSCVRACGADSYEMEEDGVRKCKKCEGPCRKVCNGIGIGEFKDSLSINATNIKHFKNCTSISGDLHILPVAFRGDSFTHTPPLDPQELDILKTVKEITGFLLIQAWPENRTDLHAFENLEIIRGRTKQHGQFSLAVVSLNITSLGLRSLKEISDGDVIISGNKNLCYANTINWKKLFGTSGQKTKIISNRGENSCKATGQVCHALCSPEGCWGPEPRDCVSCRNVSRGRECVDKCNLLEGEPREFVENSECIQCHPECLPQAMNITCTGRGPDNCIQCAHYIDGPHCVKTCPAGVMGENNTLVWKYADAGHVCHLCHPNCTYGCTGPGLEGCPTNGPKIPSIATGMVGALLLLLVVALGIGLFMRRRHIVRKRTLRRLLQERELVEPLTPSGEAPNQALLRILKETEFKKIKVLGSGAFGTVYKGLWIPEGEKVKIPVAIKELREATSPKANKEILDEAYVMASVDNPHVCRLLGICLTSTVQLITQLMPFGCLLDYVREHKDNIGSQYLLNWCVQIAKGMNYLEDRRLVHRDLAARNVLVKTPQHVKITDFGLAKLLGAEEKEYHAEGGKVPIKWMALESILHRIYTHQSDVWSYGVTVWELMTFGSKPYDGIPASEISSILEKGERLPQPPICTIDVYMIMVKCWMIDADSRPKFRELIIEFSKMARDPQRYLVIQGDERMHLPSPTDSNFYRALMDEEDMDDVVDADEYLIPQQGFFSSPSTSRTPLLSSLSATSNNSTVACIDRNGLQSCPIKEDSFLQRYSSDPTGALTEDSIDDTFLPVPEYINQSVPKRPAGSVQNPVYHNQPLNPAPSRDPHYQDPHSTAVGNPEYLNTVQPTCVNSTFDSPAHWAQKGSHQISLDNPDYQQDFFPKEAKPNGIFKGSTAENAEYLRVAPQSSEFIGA
# [8] = target: Follistatin-related protein 3 (Homo sapiens) (UniProt O95633); assay: FSTL3 binders on small-molecule microarrays, primary screen, biochemical, small-molecule microarray, 635 nm fluorescence (AID 1105); settings: FSTL3 binding, higher = more signal;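 also: score merges emission near 667 nm and signal to noise per printed spot across three slides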
# Follistatin-related protein 3 (Homo sapiens), sequence (O95633 whole entry, looked up): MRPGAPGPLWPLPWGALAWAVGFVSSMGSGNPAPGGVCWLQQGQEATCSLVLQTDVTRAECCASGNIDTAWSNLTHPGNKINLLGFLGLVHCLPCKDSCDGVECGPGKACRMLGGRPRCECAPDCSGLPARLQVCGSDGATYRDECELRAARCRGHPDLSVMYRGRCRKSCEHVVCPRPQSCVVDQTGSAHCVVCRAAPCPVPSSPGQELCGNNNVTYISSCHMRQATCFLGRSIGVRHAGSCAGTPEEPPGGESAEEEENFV
# [9] = target: Dickkopf-related protein 1 (Homo sapiens) (UniProt O94907); assay: DKK1 binders on small-molecule microarrays, primary screen, biochemical, small-molecule microarray, 635 nm fluorescence scan (AID 1106); settings: DKK1 binding, higher = more signal;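 also: score merges emission near 667 nm with signal to noise over three replicate slides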
# Dickkopf-related protein 1 (Homo sapiens), sequence (O94907 whole entry, looked up): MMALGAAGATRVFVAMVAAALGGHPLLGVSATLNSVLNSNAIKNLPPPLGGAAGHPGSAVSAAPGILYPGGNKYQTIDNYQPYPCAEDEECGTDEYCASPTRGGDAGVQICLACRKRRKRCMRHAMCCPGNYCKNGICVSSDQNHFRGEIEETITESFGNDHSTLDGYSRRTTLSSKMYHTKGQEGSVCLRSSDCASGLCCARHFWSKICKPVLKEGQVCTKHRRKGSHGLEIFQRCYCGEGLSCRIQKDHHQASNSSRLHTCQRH
# [10] = tested on: Inhibin beta A chain (activin A); assay: INHBA (activin A) binders on microarrays, primary screen, biochemical, small-molecule microarray, 635 nm fluorescence scan (AID 1107); settings: small-molecule microarray binding, higher = more signal;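 also: mouse activin A protein probed at 4.33 µg/mL on printed slides; score merges bound-protein fluorescence near 667 nm with spot signal-to-noise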
Structure (SMILES),composite z-score [1],composite z-score [2],composite z-score [3],z-score [4],composite z-score [5],composite z-score [6],composite z-score [7],composite z-score [8],composite z-score [9],composite z-score [10]
C=C(CCCC)/C(=C/C[C@@H](OC(C)=O)c1ccc(OCCO)cc1)c1cc(C(=O)OC)ccc1OC,1.14,0.0822,0.411,0.374 (inactive),0.151,0.244,-0.597,-0.137,-0.348,0.763
COC(=O)[C@H](Cc1ccccc1)N1CC(C)(OC)O[C@@H](Cc2ccccc2)[C@H]1/C=C/C1CC1 (stereo not given in full),0.292,-0.158,0.0982,-0.579 (inactive),-0.105,0.178,-0.359,-0.151,-0.268,0.609
C=CCNC(=O)[C@@H]1[C@H]2C(=O)O[C@H](c3ccccc3)[C@H](c3ccccc3)N2[C@H](c2ccc(OCCO)cc2)[C@@]12C(=O)Nc1ccc(C#CCNC(N)=O)cc12,1.05,-0.123,0.584,-0.0958 (inactive),-0.385,-0.402,-1.13,0.16,-0.456,1.31
COC(=O)C1=CC(c2ccc(CO)cc2)=CC(C2CC2)N(Cc2cc3c(cc2Br)OCO3)C=C1C(=O)OC (stereo not given),1.66,0.706,0.844,1.17 (inactive),1.18,1.29,0.737,0.89,0.157,0.836
O=C1N(Cc2ccccc2)c2ccccc2C[C@@]12N=C(c1ccc(OCCCO)cc1)O[C@H]2c1ccccc1,-0.0351,0.184,0.923,-0.521 (inactive),0.457,0.977,0.282,0.319,-0.648,0.295
O=C/C=C/c1ccc(-c2ccccc2)cc1,-0.821,-0.241,0.149,-1.04 (inactive),0.141,-0.1,0.005,0.0445,-0.14,1.1
COc1ccc(CCNC(=O)[C@@]2(c3ccc([N+](=O)[O-])cc3)CC(=O)N(C3CCCCC3)[C@@H]2c2ccc(CO)cc2I)cc1,0.401,-0.0644,-0.0582,0.845 (inactive),0.823,0.56,0.19,0.241,0.608,0.44
COCCOC(=O)N1C(=O)[C@@]2(c3cc(C#CCNC(N)=O)ccc31)[C@H](c1ccc(O)cc1)N1[C@H](c3ccccc3)[C@H](c3ccccc3)OC(=O)[C@H]1[C@@H]2C(=O)N1CCc2cc(OC)c(OC)cc2C1,0.391,0.206,0.493,-1.41 (inactive),1.19,-0.447,0.292,1.2,0.372,0.899
C=CCOC(=O)[C@H]1[C@@H]2C(=O)O[C@@H](c3ccccc3)[C@@H](c3ccccc3)N2[C@@H](c2ccc(OCCOC(=O)[C@@H]3C[C@@H]4C(=O)N[C@@H](Cc5ccccc5)C(=O)N4[C@@H]3c3ccc(O)cc3)cc2)[C@]12C(=O)Nc1ccc(I)cc12,1.5,-0.188,-0.381,-0.461 (inactive),1.31,0.606,0.654,1.24,0.825,0.684
CC(=O)NCCCC[C@@H]1NC(=O)[C@H]2C[C@@H](C(=O)O)[C@@H](c3cccc(OCCO)c3)N2C1=O,1.69,0.904,0.237,0.345 (inactive),1.25,1.33,0.556,1.32,0.639,0.316
CC(C)C[C@@H]1NC(=O)[C@@H]2C[C@H](C(=O)NCCCCCNC(=O)CS)[C@H](c3ccc(O)cc3)N2C1=O,1.67,-0.1,-0.03,-3.37 (inactive),-0.113,-0.0192,0.135,0.286,0.353,-0.111
CCN1C(=O)C2CC(=O)C3C(CN(S(=O)(=O)c4ccc(C)cc4)C3c3ccc(C)cc3)C2C1=O (stereo not given),0.959,0.972,0.882,-0.106 (inactive),0.193,0.338,-0.483,-0.167,-0.295,1.15
COCCOC(=O)N1C(=O)[C@@]2(c3cc(C#CCNC(N)=O)ccc31)[C@H](C(N)=O)[C@H]1C(=O)O[C@H](c3ccccc3)[C@H](c3ccccc3)N1[C@@H]2c1ccc(O)cc1,0.92,0.554,0.614,0.359 (inactive),0.149,-0.575,-0.278,-0.239,0.0656,0.676
COC(=O)[C@@]1(Cc2ccc(OC)cc2)[C@H]2c3cc(C(=O)N(C)C)n(Cc4c(CO)[nH]cc(C)c4=O)c3C[C@H]2CN1C(=O)c1ccccc1,0.258,0.899,0.731,0.323 (inactive),-0.17,0.664,0.0854,0.128,-0.14,0.779
CCCCCN1CC=CC23O[C@@H]4/C=C\CCCOC(=O)C4[C@H]2C(=O)N(CCCCCO)[C@@H]3C1=O (stereo not given in full),0.447,-0.267,0.337,-0.831 (inactive),-0.566,-0.364,-0.779,-0.521,-0.833,0.468
CC(C)[Si](C#Cc1ccccc1)(O[C@H](c1ccccc1)c1cn(Cc2ccccc2)nn1)C(C)C,1.56,0.191,-0.386,-1.97 (inactive),0.785,1.06,0.726,1.49,1.86,-0.165
CCCCCCc1nc(Cc2cc(OC)c(OC)c(OC)c2)c(C)c2c1[Si](C(C)C)(C(C)C)OC2,0.197,-0.1,-0.35,-2.3 (inactive),0.261,0.104,-0.0718,0.237,0.163,0.987
Cc1ccc(S[C@]2(C(=O)NC(C)C)CC(=O)N(Cc3ccccc3)[C@@H]2c2ccc(CO)cc2)cc1,0.0089,0.108,0.915,-0.538 (inactive),-1.18,-1.34,-1.01,-0.363,-1.51,0.159
O=C(NCC(F)(F)F)[C@@H]1c2ccccc2C(=O)N(Cc2cc(C(F)(F)F)cc(C(F)(F)F)c2)[C@H]1c1ccc(CO)cc1,1.78,-0.207,0.272,0.245 (inactive),0.728,-0.137,-0.284,-0.145,0.382,0.0807
C=C(C(=O)CC[C@@H](OC(=O)c1ccccc1-c1ccccc1C(=O)O)c1ccc(CO)o1)C(C)C,1.07,-0.258,-0.532,0.88 (inactive),1.51,0.913,-0.132,0.648,1.12,0.927
CCOC(=O)C[C@H]1[C@H](OC(=O)c2cc3ccccc3oc2=O)[C@@H](NC(=O)Cc2ccc(OC)cc2)c2cc(OCCCO)ccc2N1C(=O)Cc1ccc(OC)cc1,0.776,-0.249,-0.43,-1.28 (inactive),0.703,0.382,0.455,0.789,0.328,0.156
Cc1ccc(S[C@]2(C(=O)NC3CC3)CC(=O)N(C3Cc4ccccc4C3)[C@@H]2c2ccc(CO)cc2I)cc1,0.911,0.379,0.524,-1.38 (inactive),-0.745,-0.641,-1.62,-1.11,-0.826,0.771
C[N+](C)(C)CCCC[C@@H]1NC(=O)[C@H]2C[C@@H](C(=O)NCCCCCN)[C@@H](c3ccc(O)cc3)N2C1=O,0.977,0.876,0.863,0.127 (inactive),1.53,1.34,0.243,0.58,0.89,0.617
COc1ccc(CCNC(=O)[C@@H]2c3ccccc3C(=O)N(Cc3cc(F)cc(C(F)(F)F)c3)[C@H]2c2ccc(CO)cc2)cc1,0.181,1.89,0.877,-0.267 (inactive),0.12,0.765,0.321,1.1,0.157,1.08
COCCOC(=O)N1C(=O)[C@@]2(c3cc(C#CCNC(N)=O)ccc31)[C@H](C(=O)N1CCN(c3ncccn3)CC1)[C@H]1C(=O)O[C@H](c3ccccc3)[C@H](c3ccccc3)N1[C@@H]2c1ccc(O)cc1,0.505,-0.326,-0.47,-0.428 (inactive),-0.735,-0.438,-1.14,-0.997,-1.92,-0.853
CC(C)[Si]1(C(C)C)OCc2cc(-c3ccc(-c4ccc(Cl)c(Cl)c4)o3)nc(-c3ccc(Oc4ccccc4)cc3)c21,-0.952,0.118,0.745,-1.25 (inactive),-1.78,-2.03,-1.46,-2.09,-2.01,0.434
CCCCC(=C=CC[C@H](O)c1ccccc1OCCO)CCO,0.653,-0.182,-0.0244,-0.25 (inactive),0.27,-0.123,-0.689,-0.569,-0.429,0.754
